High-throughput results from PubChem BioAssay.
Only some compounds are listed: those with a hit (about 21% of all), similar ones and a draw of the others.
Pf growth 48h = P. falciparum growth inhibition at 48 hours (one generation); 310,000 tested, 5.9% active; Potency, µM (series often up to 28.7 µM), for inactives: top-dose activity change, negative = inhibition, most hits filed as inhibitors; P. falciparum luciferase growth in erythrocytes, 48 h; AID 504832; also: potency is read from the fitted curve at half-maximal effect; % is scaled to controls: 0 for no effect and ±100 for the full control effect
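Luciferase-expressing parasites in RBCs, 2% Hct / 0.1% parasitemia final; RPMI 1640 + 0.5% Albumax; 37 C, 5% CO2, one generation; luminescence read-out, lower signal = inhibition.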
NS1 inh = influenza NS1 inhibition | Potency, µM (highest dose often 46.1 µM), without a hit: at the highest dose activity, positive = more growth | 270,000 tested, 0.4% active; calls by dose curve; also: potency is read from the fitted curve at half-maximal effect; actives are rising curves; nearly all actives have a fitted effect of over 50% in size
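Growth recovery, yeast-based: influenza A NS1 expressed in S. cerevisiae causes slow growth, and suppressors are detected by OD600. The parent strain without NS1 is used as positive control.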
Shiga inhibitor = inhibitors of Shiga toxin in Vero cells. 290,000 tested, 9.2% active. inhibition, % at 38.7 µM. Vero cells, Shiga toxin protein synthesis inhibition reporter; in the data active = inhibition mostly above about 28%, no sharp cut-off; inactive = mostly below about 43%; also: 0% is about no effect
Cycloheximide cs = affects cycloheximide protein synthesis inhibition readout, counter-screen; cell reporter, cycloheximide protein synthesis inhibition counterscreen; max response, %; 300,000 tested, 12% active; AID 2314; in the data active = max response mostly above about 13%, no sharp cut-off; inactive = mostly below about 14%; also: read at 38.3 µM for the half of the compounds with a filed dose; 0% is about no effect
SARS PLP yeast = blocks SARS-CoV papain-like protease in a yeast assay; S. cerevisiae expressing SARS-CoV PLpro, growth rescue; 330,000 tested, 0.19% active; AID 485353; Potency, µM (series often up to 32.9 µM), for inactives: top-dose activity, positive = growth rescue, usual class: activators; calls by dose curve; also: potency is read from the fitted curve at half-maximal effect; 0% is about no effect; nearly all actives have a fitted effect of over 55% in size
Pf growth 96h = inhibits malaria parasite growth, 96 h; P. falciparum luciferase reporter growth, 96 h; Potency, µM (doses to about 28.7 µM), for the others: at the highest dose activity change, negative = inhibition, hits mostly inhibitors; 320,000 tested, 6.9% active; AID 504834; also: potency is read from the fitted curve at half-maximal effect; % is scaled to controls: 0 for no effect and ±100 for the full control effect
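Two parasite generations (96 h, 37 C, 5% CO2) of compound exposure in infected erythrocytes (0.05% parasitemia, 2% hematocrit). Luciferase-reporter P. falciparum; decreased luminescence indicates inhibited growth, aimed at apicoplast-acting delayed death.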
Starred values were filed as active, the others as inactive; i = inactive; ? = inconclusive; . = not tested or not shown; [ ] = remark or other dose. Unless noted, calls follow the shape of the dose curve; as a rule, active = well fitted inhibition curve with a large enough effect; inconclusive = small, poorly fitted or top-dose-only effect, or another doubt; inactive = no such curve, though single readings can be large or run the other way.

SMILES	Pf growth 48h	NS1 inh	Shiga inhibitor	Cycloheximide cs	SARS PLP yeast	Pf growth 96h
CC1C(=O)N2CCCc3cc(S(=O)(=O)N(C)CCC#N)cc1c32 (configuration not stated)	-8.5%	1.5%	-2.2	-4.3	19.7%	33.5%
COc1ccc2[nH]cc(CCNS(=O)(=O)Cc3ccccc3)c2c1	1.8%	3.9%	-3.7	1.2	-1.9%	49.2%
O=c1cc(CSc2ccccc2)nc(-c2ccncc2)[nH]1	i	.	-16.1	-3.2	1.7%	75.0%
CCOC(=O)[C@H]1[C@H]2COc3ccc(OC)cc3[C@@H]2N2C(=O)c3cc(OC)ccc3NC(=O)[C@@]12C	10.4µM*	.	.	.	2.8%	?
Cc1cccc(S(=O)(=O)N(CC(=O)Nc2ccccc2C)Cc2ccco2)c1	.	1.8%	24.5	11.4	-2.3%	11.7µM*
CCOC(=O)C1CCCN(C(=O)c2cc(-c3ccccc3)on2)C1 (configuration not stated)	180.9%	-11.0%	79.4*	42.4*	-4.9%	.
CCSc1nc2sc3c(c2c(=O)[nH]1)CC(C)(CC)OC3 (configuration not stated)	?	7.9%	-5.9	8.2	1.3%	21.0%
O=C(Nc1nnc(C2CCCC2)s1)C1CCC1	19.0%	-9.1%	59.6	12.2	7.6%	95.9%
CCC(c1nnnn1CCc1ccccc1)N1CCN(C(=O)c2ccco2)CC1 (configuration not stated)	-4.2%	-10.0%	24.5	-5.1	3.0%	9.28µM*
CC(=NCCc1c(C)[nH]c2ccc(C)cc12)C1=C(O)CC(c2ccccc2)CC1=O (configuration not stated)	-20.5%	11.0%	-12.0	-1.2	-34.6%	33.1%
COc1ccc(O)c(C(=O)c2cc(C(=O)NCCc3ccccc3)c(=O)n(CCc3ccccc3)c2)c1	?	?	18.9	31.7*	24.0%	?
COc1ccc(S(=O)(=O)N(CC(=O)NCc2cccnc2)c2ccc(C)cc2)cc1OC	-2.9%	-1.9%	-4.0	-4.2	1.2%	?
CCCn1ncc(CN2CCC(N3CCC(C(=O)N4CCOCC4)CC3)CC2)c1C	-3.4%	3.4%	23.1	-3.8	-0.7%	0.0%
C[C@H](NC(=O)C1CCN(S(=O)(=O)c2ccccc2)CC1)C(=O)NCc1ccco1	-17.2%	-11.5%	1.0	1.1	0.9%	?
Cc1c(NC(=O)NCCN2C(=O)C3C4C=CC(C4)C3C2=O)c(=O)n(-c2ccccc2)n1C (configuration not stated)	.	-0.9%	-14.1	-2.0	3.3%	14.7µM*
O=C1C2=C(C(=O)c3ccccc31)C1O[C@](c3ccsc3)(Cc3ccccc31)O2	1.2µM*	9.4%	i	2.1	?	39.4%[5.75 µM]
Cc1ccc(-c2noc(CSc3nnc(Cc4ccccc4)n3-c3cccc(C)c3)n2)cc1	?	9.0%	-18.5	9.7	-9.6%	.
COc1cccc(OCc2cc(C(=O)N(C)C3CCOCC3)no2)c1	28.6%	-1.1%	19.5	4.5	0.9%	-26.1%
COc1ccc2cc(C(=O)N3CCN(C)CC3)[nH]c2c1	166.5%	0.9%	86.1*	32.6*	-1.8%	228.9%
O=C(COc1ccc2ccccc2c1)Nc1nc2ccccc2[nH]1	23.9%	-20.4%	29.1	-1.5	3.1%	.
O=C(NCc1ccc(F)cc1)C(c1ccccc1)N(CC1CCCO1)C(=O)Cn1nnc2ccccc21 (configuration not stated)	8.28µM*	-2.2%	-3.7	-1.4	18.0%	?
CSCC(=O)N1CCC(n2nccc2NC(=O)CCCc2ccccc2)CC1	-15.8%	0.2%	14.5	20.7*	-2.5%	-6.5%
C[C@]12CC[C@H]3[C@@H](CCC4=CC(=O)CC[C@@]43C)[C@@H]1CC[C@@H]2C(=O)CO	11.7µM*	-12.2%	-11.1	0.9	-6.3%	9.28µM*
COc1ccc(NC2=Nc3cccc4cccc2c34)cc1OC	?	-12.8%	-2.9	9.3	-0.5%	?
CCCN(CC(=O)Nc1ccccc1C)C(=O)CSc1ccccc1C	?	.	.	.	7.5%[6.58 µM]	-12.4%
SMILES	Pf growth 48h	NS1 inh	Shiga inhibitor	Cycloheximide cs	SARS PLP yeast	Pf growth 96h
Cc1ccc(C(=O)N/N=C/c2ccc(OC(=O)c3ccccc3Cl)cc2)cn1	-10.7%	-5.5%	26.2	13.7*	-3.5%	?
Fc1cccc(Nc2nc(N3CCOCC3)nc(N3CCOCC3)n2)c1	?	-39.6%	.	-1.0	-1.3%	-15.7%
COc1ccc(C(=O)CC(=O)C(=O)Nc2ccccc2Cl)cc1	?	8.8%	-10.4	-3.4	7.9%	19.5%
COc1ccccc1NC(=O)CC1S/C(=N/N=C(\C)C2CCCCC2)NC1=O (configuration not stated)	?	-48.2%	-26.9	2.4	-5.8%	-67.9%
CCOC(=O)C1(Cc2ccccc2C(F)(F)F)CCN(C2CCN(C(C)C)CC2)CC1	6.1%	1.1%	-8.5	-3.5	-1.1%	14.7µM*
O=C(O)c1ccc(N/N=C/c2ccc(-c3cccc(Cl)c3)o2)cc1	136.3%	-9.8%	82.5*	60.1*	-19.7%	113.7%
COCCCn1c(=O)c2ccccc2n(Cc2cc(C(=O)OC)ccc2OC)c1=O	7.38µM*	0.8%	-5.2	2.3	2.3%	14.9%
Cc1ccc(S(C)(=O)=O)cc1C(=O)NC(C)C1CC2CCC1C2 (configuration not stated)	23.9%	5.4%	-2.8	-5.2	1.8%	17.8%
CCCn1c(SC(C(=O)Nc2cccc(OC)c2)c2ccccc2)nc2ccccc2c1=O (configuration not stated)	0.0%	14.5%	-15.1	-2.3	-7.1%	0.0%
Cc1cc2c(C)cc(=O)[nH]c2cc1NC(=O)CCl	?	5.9%	-5.8	-1.5	0.3%	8.28µM*
CN(C)CCCN(C(=O)c1cc(-c2cccs2)nc2ccccc12)c1nc2c(F)cccc2s1	?	-27.3%	-9.0	1.1	1.2%	?
O=C(CSc1ncccn1)c1ccccc1Br	48.5%	-5.7%	35.3*	25.9*	-1.7%	20.1%
CCCNC(=O)c1n[nH]c(=O)c2ccccc12	17.0%	-1.2%	-13.9	-5.6	4.5%	24.1%
COc1ccc([N+](=O)[O-])cc1NC(=O)CSc1nc(C)cc(C)n1	3.8%	-8.7%	-13.2	-3.9	4.0%	?
N#CC1=C(S)N=C(N)C(c2nc(-c3ccccc3)cs2)C12CCCC2 (configuration not stated)	?	21.9%	-4.9	10.4	3.2%	.
CCOC(=O)C1CCN(S(=O)(=O)c2ccc3c(c2)CCN3C(=O)C2CCC2)CC1	5.9%	-9.3%	-3.0	-3.2	0.4%	?
Cc1ccccc1OCC(=O)N/N=C/c1ccccn1	-13.4%	.	35.1*	11.4	-1.0%	14.1%
Cc1cc2oc(=O)cc(C)c2cc1NC(=O)CCC(=O)O	.	-8.5%	-3.4	-1.8	6.1%	-1.7%
CCN(CC)C(=O)c1[nH]cnc1C(=O)Nc1ccc(C)cc1	37.3%	.	.	.	5.5%	12.9%
CCn1nc(C)c(/C=C2\CCCC3=C2OC(N)=C(C#N)C3c2c(C)nn(CC)c2C)c1C (configuration not stated)	10.4µM*	4.6%	-18.9	-0.7	1.2%	32.9%
COc1ccc(OC)c2c1cc(C(=O)N[C@H](C(=O)N1CCC(C(=O)O)CC1)C(C)C)n2C	-17.8%	1.3%	4.4	-1.7	11.0%	-3.2%
CCc1cc(C(=O)c2ccc(Br)cc2)c(NC(=O)CN(CC)CC)s1	5.86µM*	-11.5%	-0.8	-2.4	6.8%	8.28µM*
Cc1cc(NC(=O)Nc2ccc(N(C)C)cc2)c2cc(F)cc(F)c2n1	.	.	34.2*	28.1*	.	.
CC(=O)C1CCCN(C(=O)c2ccc3oc(CCc4ccccc4)nc3c2)C1 (configuration not stated)	72.3%	-0.1%	89.2*	36.5*	-20.0%	3.4%
